About 3,900 (1.3%) of roughly 310,000 compounds were called active.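 Rule for the calls: active = compounds whose thallium flux B-score, printed positive for inhibition, exceeds three library SD while starting fluorescence stays within three; inactive = the rest.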 Shown is part of a subset that was picked to be rich in actives.

For this assay, the target named is Potassium voltage-gated channel subfamily KQT member 1 (Homo sapiens) (UniProt P51787). Briefly: KCNQ1 potassium current blockers – cell-based, thallium flux, high-throughput, primary screen (AID 2642).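 Note: channel opened by potassium depolarization with thallium stimulus after 20 min compound exposure.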 The settings on record: CHO-K1 KCNQ1, FluxOR thallium flux fluorescence, at 10 µM; stronger effect = higher value.
Potassium voltage-gated channel subfamily KQT member 1 (Homo sapiens), sequence (P51787 whole entry, looked up): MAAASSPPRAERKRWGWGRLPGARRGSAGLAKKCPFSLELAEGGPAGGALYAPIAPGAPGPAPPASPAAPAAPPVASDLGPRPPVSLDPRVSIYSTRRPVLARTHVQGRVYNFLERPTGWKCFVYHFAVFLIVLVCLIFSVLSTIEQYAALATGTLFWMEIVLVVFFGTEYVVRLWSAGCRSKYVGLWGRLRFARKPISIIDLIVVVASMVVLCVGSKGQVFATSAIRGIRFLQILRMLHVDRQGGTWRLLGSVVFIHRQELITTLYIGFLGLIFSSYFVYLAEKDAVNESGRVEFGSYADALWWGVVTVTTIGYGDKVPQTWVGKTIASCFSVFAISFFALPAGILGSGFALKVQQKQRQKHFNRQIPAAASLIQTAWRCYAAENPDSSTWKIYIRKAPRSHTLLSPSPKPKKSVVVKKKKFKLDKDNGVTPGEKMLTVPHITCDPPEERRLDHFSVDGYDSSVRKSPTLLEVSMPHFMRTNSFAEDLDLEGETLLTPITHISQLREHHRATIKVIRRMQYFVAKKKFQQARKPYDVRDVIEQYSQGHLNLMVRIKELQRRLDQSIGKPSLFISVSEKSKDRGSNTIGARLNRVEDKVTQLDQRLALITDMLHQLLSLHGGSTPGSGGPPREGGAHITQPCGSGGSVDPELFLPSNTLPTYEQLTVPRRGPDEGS
As to `CC(C)(C)c1ccc(CN2C(=O)CN=C(c3ccccc3)c3ccccc32)cc1`, the B-score is 6 (active). The same measure for `C=Cn1ccnc1P(=S)(c1cc(N(CC)CC)ns1)c1nccn1C=C`: “inactive”. Turning to `CSC1=NP(=S)(SC)N(C)c2nc3n(c21)CCC3` (stereo not given), the B-score result is “inactive”. In the case of `CC1=CC(=Cc2sc3ccccc3[n+]2C)C=C(C)O1`, the B-score entry is “inactive”. For `C/C=C/CC1(CC)C(=O)NC(=S)NC1=O`, the B-score result was “inactive”. On to `COC(=O)C1=C(c2ccccc2)C[C@@H]2CC[C@H]1N2C(=O)N1CCCCC1`, for which the B-score result was “inactive”.

With `CCCCCCCCCCCCn1ccc(=N)cc1`, the B-score was 13 (active). Consider `Cc1ccc(-c2nc3ccccc3c(=O)n2-c2ccc(Br)cn2)cc1`, for which the B-score entry was “inactive”.

As for `O=c1[nH]c(=O)n(-c2ccc(F)cc2)c(O)c1C=NCCN1CCCCC1`, the B-score entry was “inactive”. With `Clc1ccc2nc3c(c(-c4ccccc4)c2c1)CNCC3`, the B-score entry is “inactive”. As to `CN(C)S(=O)(=O)c1cc(C(=O)N2CCC(C(=O)O)(c3ccccc3)CC2)ccc1Cl`, the B-score result is “inactive”. For the compound `O=C(N/N=C/c1c(O)n(C2CC2)c(=S)[nH]c1=O)c1ccccc1Cl`, the B-score result is “inactive”.

As for `CCOc1ccc(-c2cc(C)[n+](CCN(CC)CC)c(-c3ccc(OCC)cc3)c2)cc1`, the B-score was 7 (active). Next, `O=C1CC(=O)N(Cc2ccccc2)C(=O)N1CCCCCCN1C(=O)CC(=O)N(Cc2ccccc2)C1=O`: “inactive”; `CN(C)c1nc(N(C)C)nc(N(C#N)CCCl)n1`: “inactive”. As for `C/C(=N/O)c1ccc2ccc3ccccc3c2c1`, the B-score result was “inactive”.

As for `O=C(Nc1cccc2ccccc12)N1CCC2(CC1)OCCO2`, the B-score entry is “inactive”. For `CCOc1cccc(=NC2CCCCC2)c2c(C)[nH]c(C)c12`, the B-score is 7 (active). Take `COc1ccccc1N1CCN(C(CNC(=O)Oc2ccccc2)c2cccnc2)CC1` (stereo not given): the B-score entry is “inactive”. As to `CCN1C(=O)C(=Cc2c(C)n(CC(=O)NCC3CCCO3)c3ccccc23)C(=O)N(CC)C1=S` (stereo not given), the B-score entry is “inactive”.

The values above are taken from PubChem BioAssay AID2642 (Johns Hopkins Ion Channel Center, 2010).
